Assay [1] is described as follows: E. coli DRC41 culture turbidity changes, primary screen, E. coli filamentation inducer project, strain DRC41, OD650, 48 h (AID 1152).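 Further: E. coli MC1000 strain DRC41 lacking acrAB efflux pump and sulA.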 The conditions noted are these: E. coli DRC41 (acrAB sulA), higher = more signal, called active from +8 up or from −8 down.
The nature of assay [2]: small-molecule binders of probe aLefty1, primary screen, biochemical, small-molecule microarray, 635/667 nm fluorescence (AID 1153).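 Further: score merges spot fluorescence with signal-to-noise ratio from the scanned slide images.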 The conditions noted are these: higher = more signal.
The nature of assay [3]: PSAC antagonists in infected red cells, primary screen, cell-based, P. falciparum Indochina, OD700, 1 h (AID 1154). The conditions noted are these: P. falciparum Indochina infected RBC osmotic lysis, higher = more signal, called active from +8 up or from −8 down.
A short description of assay [4]: PSAC antagonists in infected red cells, primary screen, cell-based, P. falciparum Indochina, OD700, 2 h (AID 1155).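 Further: lysis reports solute entry through the parasite surface anion channel PSAC; channel blockers reduce lysis of infected cells.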 The conditions noted are these: P. falciparum Indochina infected erythrocytes, osmotic lysis OD700; higher = more signal, called active from +8 up or from −8 down.
The nature of assay [5]: osmotic lysis modulators in infected erythrocytes, primary screen, PSAC antagonist project, cell-based, P. falciparum Indochina, OD700, 3 h (AID 1156). The conditions noted are these: higher = more signal, called active from +8 up or from −8 down.
Assay [6] is described as follows: PSAC antagonists in infected red cells, primary screen, cell-based, P. falciparum Indochina, OD700, 18 h (AID 1157). The conditions noted are these: P. falciparum Indochina infected erythrocytes, osmotic lysis OD700, 18 h; higher = more signal, called active from +8 up or from −8 down.
The nature of assay [7]: modulators of S6 phosphorylation in cells, primary screen, cell-based, A549, cytoblot, luminescence, serum-stimulated (AID 1158).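 Further: serum-stimulated A549 lung adenocarcinoma cells; signal is phosphorylated S6 detected by cytoblot immunostaining with HRP secondary.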 The conditions noted are these: A549 phospho-S6 cytoblot, 5 h, higher = more signal.
For assay [8], the target named is NADPH oxidase 2 (Homo sapiens) (UniProt P04839). As to the kind of experiment: NOX2-dependent H2O2 signal modulators, primary screen, NOX inhibitor project, cell-based, HEK293-NOX2, PMA-stimulated, Amplex Red fluorescence (AID 1159). Further: test concentration not given here. The conditions noted are these: 45 min, higher = more signal, called active from +8 up or from −8 down.
NADPH oxidase 2 (Homo sapiens), sequence (P04839 whole entry, looked up): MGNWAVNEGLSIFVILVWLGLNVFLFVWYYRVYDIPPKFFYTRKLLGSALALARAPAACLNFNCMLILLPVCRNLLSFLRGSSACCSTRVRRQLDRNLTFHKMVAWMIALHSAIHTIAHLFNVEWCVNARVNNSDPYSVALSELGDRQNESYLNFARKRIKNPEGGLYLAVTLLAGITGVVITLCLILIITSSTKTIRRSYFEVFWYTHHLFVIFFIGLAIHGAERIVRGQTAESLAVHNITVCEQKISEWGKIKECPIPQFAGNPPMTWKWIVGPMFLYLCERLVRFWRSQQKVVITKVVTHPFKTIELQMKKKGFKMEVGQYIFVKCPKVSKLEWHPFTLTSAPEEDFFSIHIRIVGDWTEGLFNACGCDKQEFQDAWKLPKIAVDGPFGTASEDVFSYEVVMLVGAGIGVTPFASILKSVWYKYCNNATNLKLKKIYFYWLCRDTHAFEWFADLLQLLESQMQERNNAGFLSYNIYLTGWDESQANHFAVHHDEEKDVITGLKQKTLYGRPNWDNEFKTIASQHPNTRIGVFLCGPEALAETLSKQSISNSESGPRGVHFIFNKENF
For assay [9], the target named is NADPH oxidase 4 (Homo sapiens) (UniProt Q9NPH5). As to the kind of experiment: NOX4-dependent H2O2 signal modulators, primary screen, NOX inhibitor project, cell-based, HEK293-NOX4, tetracycline-induced, Amplex Red fluorescence (AID 1160). The conditions noted are these: 45 min, higher = more signal, called active from +8 up or from −8 down.
NADPH oxidase 4 (Homo sapiens), sequence (Q9NPH5 whole entry, looked up): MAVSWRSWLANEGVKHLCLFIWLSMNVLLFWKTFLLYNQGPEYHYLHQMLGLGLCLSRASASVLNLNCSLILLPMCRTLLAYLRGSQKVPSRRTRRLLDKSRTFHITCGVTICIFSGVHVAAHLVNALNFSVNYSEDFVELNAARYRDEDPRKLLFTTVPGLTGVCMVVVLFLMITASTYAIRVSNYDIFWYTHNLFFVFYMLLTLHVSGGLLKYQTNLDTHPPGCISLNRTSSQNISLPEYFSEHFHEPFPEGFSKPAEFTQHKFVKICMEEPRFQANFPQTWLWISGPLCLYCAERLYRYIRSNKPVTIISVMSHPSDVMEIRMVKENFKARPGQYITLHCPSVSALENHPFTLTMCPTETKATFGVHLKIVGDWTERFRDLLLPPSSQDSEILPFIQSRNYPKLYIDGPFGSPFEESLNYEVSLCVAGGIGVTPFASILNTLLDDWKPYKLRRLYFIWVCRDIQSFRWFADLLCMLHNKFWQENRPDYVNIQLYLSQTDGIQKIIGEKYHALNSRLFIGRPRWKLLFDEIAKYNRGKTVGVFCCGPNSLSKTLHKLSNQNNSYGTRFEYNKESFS
The target of assay [10] is NADPH oxidase 5 (Homo sapiens) (UniProt Q96PH1). As to the kind of experiment: NOX5-dependent H2O2 signal modulators, primary screen, NOX inhibitor project, cell-based, HEK293-NOX5, Amplex Red fluorescence (AID 1161). The conditions noted are these: HEK293-NOX5, ionomycin, 45 min, higher = more signal.
NADPH oxidase 5 (Homo sapiens), sequence (Q96PH1 whole entry, looked up): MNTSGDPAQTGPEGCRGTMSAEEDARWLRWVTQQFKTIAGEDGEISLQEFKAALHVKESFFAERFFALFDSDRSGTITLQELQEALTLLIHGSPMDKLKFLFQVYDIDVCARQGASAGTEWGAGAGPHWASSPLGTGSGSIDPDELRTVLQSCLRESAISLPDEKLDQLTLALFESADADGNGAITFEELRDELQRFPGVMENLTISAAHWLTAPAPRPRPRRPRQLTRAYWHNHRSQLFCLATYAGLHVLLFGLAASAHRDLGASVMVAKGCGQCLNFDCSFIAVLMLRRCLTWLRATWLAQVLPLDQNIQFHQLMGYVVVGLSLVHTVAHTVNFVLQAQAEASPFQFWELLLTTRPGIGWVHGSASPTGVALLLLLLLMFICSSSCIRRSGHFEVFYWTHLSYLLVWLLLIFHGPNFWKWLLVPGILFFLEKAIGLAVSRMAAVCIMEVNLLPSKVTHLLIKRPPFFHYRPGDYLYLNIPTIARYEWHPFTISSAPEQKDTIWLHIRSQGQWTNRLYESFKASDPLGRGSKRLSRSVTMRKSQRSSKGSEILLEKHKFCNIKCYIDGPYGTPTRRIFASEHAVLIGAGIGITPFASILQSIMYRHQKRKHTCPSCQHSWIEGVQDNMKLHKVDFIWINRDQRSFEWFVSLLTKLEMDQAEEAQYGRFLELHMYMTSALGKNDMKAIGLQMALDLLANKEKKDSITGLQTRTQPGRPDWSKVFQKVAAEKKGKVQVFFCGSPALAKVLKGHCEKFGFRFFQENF
A short description of assay [11]: A549 cell viability effects, profiling panel, calcein-AM fluorescence, 48 h, basal (AID 1162). Further: test concentration not given here. The conditions noted are these: higher = more signal.
Assay [12] is described as follows: adipocyte viability effects, profiling panel, cell-based, 3T3-L1 adipocytes, calcein-AM fluorescence, 48 h, basal (AID 1163). Further: test concentration not given here. The conditions noted are these: 3T3-L1 adipocytes viability, higher = more signal.
Assay [13] is described as follows: HepG2 cell viability effects, profiling panel, calcein-AM fluorescence, 48 h, basal (AID 1164). Further: test concentration not given here. The conditions noted are these: higher = more signal.
The nature of assay [14]: MM1S cell viability effects, profiling panel, calcein-AM fluorescence, 48 h, basal (AID 1165).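 Further: viability of MM1S multiple myeloma cells under basal unstimulated conditions; test concentration not given here.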 The conditions noted are these: higher = more signal.
A short description of assay [15]: basal RPMI8226 viability, no added stimulus, profiling panel, cell-based, calcein-AM fluorescence, 48 h, PK04 Diversity Set (AID 1166).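 Further: cells grown under basal conditions without added stimulus; test concentration not given here.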 The conditions noted are these: RPMI8226 myeloma viability, higher = more signal.
Assay [16] is described as follows: basal HepG2 mitochondrial membrane potential changes, profiling panel, cell-based, JC-1 fluorescence, 24 h, 100 nL compound (AID 1167). Further: test concentration not given here. The conditions noted are these: higher = more signal.
Assay [17] in a line: basal 3T3-L1 adipocyte mitochondrial potential changes, profiling panel, cell-based, JC-1 fluorescence, 3T3-L1 adipocytes, 24 h, 100 nL compound (AID 1168). Further: test concentration not given here. The conditions noted are these: JC-1 mitochondrial fluorescence, higher = more signal, called active from +8 up or from −8 down.
The nature of assay [18]: basal RPMI8226 mitochondrial membrane potential changes, profiling panel, cell-based, JC-1 fluorescence, 24 h, 100 nL compound (AID 1169). Further: test concentration not given here. The conditions noted are these: RPMI8226 myeloma, JC-1 mitochondrial potential fluorescence, higher = more signal.
Assay [19] is described as follows: basal MM1S mitochondrial membrane potential changes, profiling panel, cell-based, JC-1 fluorescence, 24 h, 100 nL compound (AID 1170). Further: test concentration not given here. The conditions noted are these: higher = more signal.
Assay [20] is described as follows: A549 lung cancer cell viability effects, profiling panel, resazurin fluorescence, 24 h, PK04 Diversity Set (AID 1171). Further: test concentration not given here. The conditions noted are these: higher = more signal, called active from +8 up or from −8 down. On the technique in general: Resazurin is reduced to fluorescent resorufin, in cell work by metabolically active cells.

Activity calls are given as the source filed them.

In the case of `COc1cc2c(cc1OC)CN(C(=O)[C@H]1[C@@H]3C(=O)O[C@@H](c4ccccc4)[C@@H](c4ccccc4)N3[C@@H](c3ccc(O)cc3)[C@]13C(=O)Nc1ccc(C#CC4=CCCCC4)cc13)CC2`, the z-score is 1.21 (inactive) in [1]; 0.924 (inactive) in assay [3]; 0.445 (inactive) in assay [4]; 0.79 (inactive) in assay [5]; 0.736 (inactive) in [6]; -0.226 in assay [7]. The z-score in [8] is 0.685 (inactive); in [9] it was 0.513 (inactive); in assay [10], 1.88; in assay [11] it was -0.59; in assay [12], 0.474; in assay [13] it was 0.679. Also, the z-score in assay [14] was -0.35; in [15], -2.23; in [16] it was -0.259; in assay [17] it was 2.83 (inactive); in assay [18] it was -0.243; in assay [19], -0.101. In addition, the z-score in [20] is -0.435 (inactive). The composite z-score in assay [2] turned out to be 0.35.
Take `C=CCN1C(=O)[C@]2(O[C@H](CCO)[C@@H]([Si](C)(C)c3ccc(OC)cc3)[C@@H]2C)c2cc(N3CCCCC3=O)ccc21`: the z-score in [1] is 0.143 (inactive); in [3], 4.68 (inactive); in assay [4], 2.25 (inactive); in assay [5] it was -0.328 (inactive); in [6], 1.7 (inactive); in assay [7], 1.14. The z-score in [8] is 0.972 (inactive); in assay [9] it was 0.43 (inactive); in assay [10], 0.801; in assay [11], -1.25; in assay [12], 0.257; in assay [13], -2.15. Further, the z-score in [14] is -2.54; in assay [15], -3.82; in [16], -0.61; in assay [17] it was -0.305 (inactive); in assay [18] it was -0.982; in [19], -1.63. In assay [20], the z-score is -3.52 (inactive). In [2], this molecule displayed a composite z-score of 0.0004.
With `C=CC[C@@]1(C(=O)N(C)C)N=C(c2ccc(OCCCO)cc2)O[C@@H]1c1ccccc1N=[N+]=[N-]`, the z-score in assay [1] is 0.722 (inactive); in assay [3] it was 33 (active); in assay [4], 28.9 (active); in [5], 3.29 (inactive); in assay [6] it was 8.39 (active); in assay [7], -0.195. The z-score was -1.12 (inactive) in [8]; 0.475 (inactive) in [9]; 0.446 in [10]; 0.459 in [11]; -0.423 in assay [12]; 0.571 in assay [13]. The z-score in [14] is -0.761; in assay [15] it was -1.51; in assay [16], -0.328; in [17] it was 1.04 (inactive); in assay [18], -0.874; in assay [19], -1.31. Also, the z-score in assay [20] was -1.48 (inactive). For the same molecule, the composite z-score in assay [2] stood at 0.57.
For `CC(=O)NCCCC[C@@H]1NC(=O)[C@@H]2C[C@H](C(=O)NCCCCN(C)C)[C@H](c3cccc(OCCO)c3)N2C1=O`, the z-score in assay [1] was 0.522 (inactive); in assay [3], 0.628 (inactive); in assay [4] it was 0.0655 (inactive); in assay [5], -0.0825 (inactive); in assay [6], 0.105 (inactive); in [7] it was -0.326. Besides, the z-score in assay [8] was -0.0869 (inactive); in [9], -0.115 (inactive); in [10], -0.205; in assay [11] it was 0.0857; in assay [12], -0.749; in [13], -0.506. Further, the z-score was -0.589 in [14]; -0.486 in assay [15]; -0.085 in assay [16]; -0.24 (inactive) in assay [17]; -0.569 in assay [18]; -0.436 in assay [19]. Further, the z-score in [20] was 0.604 (inactive). The composite z-score in assay [2] was -0.243.
As for `O=C(c1ccccc1)N1Cc2ccccc2[C@@H]2OC(c3ccc(OCCCO)cc3)=N[C@]2(Cc2ccccc2)C1=O`, the z-score in assay [1] was -0.672 (inactive); in [3] it was 10.8 (active); in [4], 1.35 (inactive); in assay [5], 1.25 (inactive); in assay [6], 1.23 (inactive); in [7], -0.118. For the same molecule, the z-score is -0.893 (inactive) in assay [8]; 0.418 (inactive) in [9]; -0.781 in assay [10]; -1.09 in assay [11]; 1.27 in assay [12]; -0.795 in assay [13]. Besides, the z-score was -2.02 in assay [14]; -3.92 in assay [15]; -0.435 in assay [16]; 0.166 (inactive) in assay [17]; -1.11 in assay [18]; 0.106 in [19]. Further, the z-score in assay [20] was -1.57 (inactive). In assay [2], the composite z-score worked out at 0.343.

These data come from PubChem BioAssay.
